Consider ten compounds from PubChem BioAssay (NCATS).

Structures are written as SMILES. Values without a mark were called inactive. Results filed as inconclusive are left out. Where a call stands in place of a potency, no number is given. For part of these data: Measured potencies and affinities stand elsewhere. The source made the active and inactive calls. Unless noted, no rule for the calls is given here.

The conditions of experiment [1]: Ebola virus entry assay, green channel fluorescence.
Experiment [2] in a line: qHTS assay for small molecule agonists of the antioxidant response element (ARE) signaling pathway measured by Nrf2-dependant transcriptional activity (AID 720636; active = well fitted curve in the direction sought with a large enough effect in the repeat runs; an effect the other way counts as inactive or inconclusive). The conditions noted are these: ARE-luc HepG2, Nrf2 luciferase reporter, 16 h; series mostly up to 92.4 µM. The essentials: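 Cells: ARE-luc HepG2 with Nrf2-responsive luciferase. Medium contained 1% dialyzed FBS. Compound exposure lasted 16 hr at 37 C and 5% CO2, followed by ONE-Glo luciferase detection.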
(In general: In qHTS, concentration-response curves come from the screen itself.)

The nature of experiment [3]: qHTS assay for small molecule agonists of the antioxidant response element (ARE) signaling pathway measured by Nrf2-dependant transcriptional activity - cell viability counter screen (AID 720653; active = well fitted curve in the direction sought with a large enough effect in the repeat runs; an effect the other way counts as inactive or inconclusive). As to conditions: ARE-bla HepG2 viability, CellTiter-Glo ATP luminescence, 16 h; max response: hits give low values. A digest of the protocol:
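ARE-bla HepG2 cells treated with compounds for 16 h at 37C; this counter screen measures viability as intracellular ATP by CellTiter-Glo luminescence after 30 min at room temperature.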

Experiment [4] is described as follows: qHTS Assay for Identifying Gametocytocidal Compounds (AID 743244; active = well fitted curve in the direction sought with a large enough effect; an effect the other way counts as inactive or inconclusive;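 also: actives lower the fluorescent signal which means gametocytes are killed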). As to conditions: P. falciparum 3D7 stage III-V gametocytes, alamarBlue, 72 h; max response: hits give low values. The essentials:
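In this qHTS viability screen, late-stage 3D7 gametocytes are incubated with compound for 72 h, then with alamarBlue for 24 h; reduced resorufin fluorescence marks killing.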

The nature of experiment [5]: qHTS assay for cell viability of HEK293 cells (AID 743288; active = well fitted curve in the direction sought with a large enough effect; an effect the other way counts as inactive or inconclusive; also: nearly all actives have a fitted effect of over 50% in size). As to conditions: ATP luminescence (CellTiter-Glo), 18 h; max response: hits give low values. The essentials:
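Parental HEK293 cells were seeded at 2,000 cells/well, rested at least 5 h at 37 C, then exposed to compounds in DMSO for 18 h at 37 C. Viability was read as ATP-dependent luciferase luminescence after 30 min at room temperature.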

A short description of experiment [6]: qHTS assay for cell viability of the p53RE-bla HCT-116 cell line (AID 743292; active = well fitted curve in the direction sought with a large enough effect; an effect the other way counts as inactive or inconclusive; also: nearly all actives have a fitted effect of over 55% in size). The conditions noted are these: p53RE-bla HCT-116 viability, ATP luminescence, 16 h; series mostly up to 95 µM. The essentials: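 HCT-116 p53RE-bla cells seeded 4,000/well; 5 h at 37 C; compound (DMSO) added; 16 h at 37 C; CellTiter-Glo added, 30 min RT; luminescence read.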
For experiment [7] the following is noted: Ebola virus entry assay, ratio channel.

For `N#C/C(=C1\SCC(c2ccccc2Cl)S1)n1ccnc1` (stereo not given), the outcome in experiment [1] was inactive.
As to `C#CC(C)(CC)OC(=O)c1ccccc1C(=O)O` (stereo not given), the outcome in experiment [1] was inactive.
As to `COc1ccccc1N1CCN(CC(O)COc2cc(OC)c(OC)c(OC)c2)CC1` (stereo not given), in experiment [1], the compound was classed as inactive.
In the case of `[O-][n+]1cccc(/C(Cl)=N/OC[C@@H](O)CN2CCCCC2)c1`, the result in experiment [1] was inactive.
For `C=CCNC(N)=S`, in experiment [1], the outcome was inactive.
`Nc1c(Cl)c(Cl)c(Cl)c(Cl)c1Cl`: the Potency entry in experiment [2] and in experiment [6] was “inactive” each time. For the same compound, the max response in experiment [3] was 1.83%; in experiment [4] it was 4.37%; in experiment [5], -4.75%. For the same compound, the result in experiment [7] was inactive.
For the compound `CN1C(=O)CC[C@H]1c1cccnc1`, the call in experiment [1] was inactive.
For the compound `COc1ncnc(NS(=O)(=O)c2ccc(N)cc2)c1OC`, the outcome in experiment [1] was inactive.
Consider `OCCCc1ccccc1`, for which the outcome in experiment [1] was inactive.
Consider `CCCCC(CC)COC(=O)c1ccc(N(C)C)cc1` (stereo not given), for which the result in experiment [1] was inactive.
